Assay [1] is described as follows: Viability qHTS for spleen associated tyrosine kinase inhibitor (SYKi) naive MV4-11 cells (AID 1963823). Also: nearly all actives have a fitted effect of over 40% in size. The procedure, abridged:
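SYKi-naive MV4-11 AML cells, 500 per well, were exposed to library compounds for 72 hr at 37 C, 5% CO2. Viability was then read by CellTiter-Glo luminescence after 10 min at room temperature.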
(In general: In qHTS, concentration-response curves come from the screen itself.)

Assay [2] can be described thus: Viability qHTS for spleen associated tyrosine kinase inhibitor (SYKi) drug resistant MV4-11 cells (AID 1963824). Also: nearly all actives have a fitted effect of over 35% in size. The procedure, abridged:
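SYK inhibitor-resistant MV4-11 AML cells, 500 per well, added to predispensed compounds and incubated 72 hr at 37 C, 5% CO2. Viability measured by CellTiter-Glo luminescence after 10 min at room temperature.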

Assay [3] can be described thus: Quantitative highthroughput screen to assess conditional lethalithy of NOMO1 cells grown in RPMI1640 with untreated serum (RPMI+s) (AID 1963876). Also: nearly all actives have a fitted effect of over 35% in size.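 As to Viability: 100% = DMSO wells and 0% = empty wells without cells.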 An outline of the steps: (§1)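 Each medium arm—HPLM with 10% dialyzed FBS, or RPMI1640 with 5 mM glucose and 10% untreated or dialyzed FBS—was screened against an 11-point, 3-fold compound titration for 48 h at 37 °C, with CellTiter-Glo luminescence as endpoint.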

Assay [4] in a line: Quantitative highthroughput screen to assess conditional lethalithy of NOMO1 cells grown in RPMI1640 with dialyzed fetal bovine serum (RPMI+ds) (AID 1963877). Also: nearly all actives have a fitted effect of over 30% in size.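 As to Viability: series mostly up to about 46 µM; 100% = DMSO control wells and 0% = empty wells.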 The procedure, abridged: as §1
A short description of assay [5]: Quantitative highthroughput screen to assess conditional lethalithy of P12 Ichikawa cells grown in Human Plasma-Like Medium with dialyzed fetal bovine serum (HPLM+ds) (AID 1963879). Also: nearly all actives have a fitted effect of over 35% in size. As to Viability: series mostly up to about 46 µM. As to conditions: Potency: viability. The procedure, abridged: as §1
The nature of assay [6]: Quantitative highthroughput screen to assess conditional lethalithy of P12 Ichikawa cells grown in RPMI1640 with dialyzed fetal bovine serum (RPMI+ds) (AID 1963880). Also: nearly all actives have a fitted effect of over 35% in size.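 As to Viability: 100% = DMSO wells and 0% = empty wells on each plate.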 As to conditions: Potency: P12-Ichikawa viability. The procedure, abridged:
as §1

Assay [7] in a line: Quantitative highthroughput screen to assess conditional lethalithy of P12 Ichikawa cells grown in RPMI1640 with untreated serum (RPMI+s) (AID 1963881). Also: nearly all actives have a fitted effect of over 35% in size.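 As to Viability: series mostly up to about 46 µM; 100% = DMSO wells and 0% = empty wells without cells.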 As to conditions: Potency: viability. The procedure, abridged:
as §1

Assay [8] is described as follows: Cellular viability qHTS for adrenocortical cancer (ACC) cell line SW-13 (AID 1963989). Also: nearly all actives have a fitted effect of over 65% in size.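 As to activity (max response): cells grown in serum-free medium with ITS supplement; % is scaled to controls: 0 for no effect and ±100 for the full control effect.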 As to conditions: SW-13 ACC cells viability, CellTiter-Glo, 48 h; activity (max response): stronger effect = lower value. The procedure, abridged:
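SW-13 cells in ITS-supplemented serum-free DMEM were plated overnight, then exposed for 48 h at 37C to compound titrations (up to 46 uM final). Viability was read by CellTiter-Glo luminescence; four-parameter logistic fits gave IC50 and efficacy.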

Assay [9] in a line: Cellular viability qHTS for adrenocortical cancer (ACC) cell line NCI-H295R (AID 1963990). Also: nearly all actives have a fitted effect of over 60% in size. An outline of the steps: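 Luminescent ATP read-out (CellTiter-Glo, 20 min RT) after 48 h drug exposure of NCI-H295R cells; a titration up to 46 uM final. Data normalized to doxorubicin (100% inhibition) and DMSO (0%); 4-parameter fit gives IC50, max response.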
Assay [10] is described as follows: Quantitative highthroughput screen to assess conditional lethalithy of SEM cells grown in RPMI1640 with unreated serum (RPMI+s) (AID 1963883). Also: nearly all actives have a fitted effect of over 35% in size.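 As to Viability: 100% = DMSO wells and 0% = empty wells without cells.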 An outline of the steps:
as §1

Assay [11] is described as follows: Quantitative highthroughput screen to assess conditional lethalithy of SEM cells grown in Human Plasma-Like Medium with dialyzed fetal bovine serum (HPLM+ds) (AID 1963882). Also: nearly all actives have a fitted effect of over 35% in size. As to Viability: series mostly up to about 46 µM. The procedure, abridged: as §1
Assay [12] in a line: Quantitative highthroughput screen to assess conditional lethalithy of SEM cells grown in RPMI1640 with dialyzed fetal bovine serum (RPMI+ds) (AID 1963884). Also: nearly all actives have a fitted effect of over 35% in size.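 As to Viability: series mostly up to about 46 µM; 100% = DMSO control wells and 0% = empty wells without cells.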 An outline of the steps:
as §1

“And” between values parts separate entries of the source, which are not always exact repeats. Identical values can stand only once. Records with an inconclusive call do not appear. The source holds several records for some structures; these can differ, active in one and inactive in another. The source made the active and inactive calls. Calls follow the shape of the dose curve; as a rule, active = well fitted curve in the direction sought with a large enough effect; inconclusive = small, poorly fitted or top-dose-only effect, or another doubt; inactive = no such curve, though single readings can be large; an effect the other way counts as inactive or inconclusive.
Potency is read from the fitted curve at half-maximal effect.

For `CC(C)NCC(O)c1ccc(O)c(O)c1` (centres undefined), the Potency result in assay [1], in assay [2] and in [9] was “inactive” throughout. Moreover, the Potency in assay [3] is 5900 nM (active); in [4], 7430 nM (active); in assay [5], 6620 nM (active); in assay [6] it was 9350 nM (active); in assay [7], 7430 nM (active). The activity (max response) in [8] was 9.6% (inactive) and -17.4% (inactive).

Turning to `NC(=O)Nc1cc(-c2cccc(F)c2)sc1C(=O)N[C@H]1CCCNC1`, the Potency result in assay [1] and in [2] was “inactive” throughout. The Potency in [3] was 1050 nM (active); in assay [4], 590 nM (active); in assay [5] it was 1870 nM (active); in assay [6], 1180 nM (active); in assay [7], 1180 nM (active); in [10] it was 7.4 nM (active). For the same molecule, in assay [9], the Potency was 794 nM (active).

For the molecule `NCC(=O)Nc1ccc(-n2nc(C(F)(F)F)cc2-c2ccc3c(ccc4ccccc43)c2)cc1`, the Potency is 5.8 µM (active) and 5.9 µM (active) in assay [1]; 2.91 µM (active) and 4.68 µM (active) in assay [2]; 9350 nM (active) in assay [4]; 2960 nM (active) in assay [5]; 2960 nM (active) in assay [6]. The Potency entry in [3], in assay [11] and in assay [10] was “inactive” in each case.

In the case of `Cc1nc(-c2ccc(OCC(C)C)c(C#N)c2)sc1C(=O)O`, the Potency result in assay [1], in assay [2], in assay [3], in assay [4], in assay [5] and in [6] was “inactive” throughout. In addition, the Potency entry in assay [7], in [11], in [10], in [12] and in assay [9] was “inactive” in each case. The activity (max response) in assay [8] was 5.55% (inactive) and 8.19% (inactive).

Turning to `COc1ccc(-n2nc(C(N)=O)c3c2C(=O)N(c2ccc(N4CCCCC4=O)cc2)CC3)cc1`, the Potency result in [1], in assay [2], in assay [10], in assay [12] and in assay [9] was “inactive” throughout. For the same molecule, the Potency is 118 nM (active) in assay [3]; 235 nM (active) in [4]; 2640 nM (active) in assay [5]; 2960 nM (active) in [6]; 2640 nM (active) in [7].

In the case of `CC[C@@H]1C(=O)N(C)c2cnc(Nc3ccc(C(=O)NC4CCC(N5CCN(CC6CC6)CC5)CC4)cc3OC)nc2N1C(C)C` (some centres undefined), the Potency is 0.0206 µM (active) in assay [1]; 23.1 nM (active) and 9.2 nM (active) and 16.6 nM (active) in assay [2]; 93.5 nM (active) in [3]; 74.3 nM (active) in [4]; 33.2 nM (active) in assay [5]; 74.3 nM (active) in assay [7]. Moreover, the Potency in [11] was 29.6 nM (active); in [12], 59 nM (active); in assay [8] it was 50.1 nM (active); in assay [9], 1410 nM (active).

In the case of `Cc1cc2c(s1)Nc1ccccc1N=C2N1CCN(C)CC1`, the Potency in assay [1] is 20.6 µM (active); in [2], 23.1 µM (active). The Potency result in [3], in [4], in assay [5], in [6], in [7] and in assay [11] was “inactive” in each case. The Potency result in assay [10], in assay [12] and in assay [9] was “inactive” in each case. The activity (max response) in assay [8] is -7.86% (inactive).

Turning to `CC1(C)CCC(c2ccc(Cl)cc2)=C(CN2CCN(c3ccc(C(=O)NS(=O)(=O)c4ccc(N[C@H](CCN5CCOCC5)CSc5ccccc5)c(S(=O)(=O)C(F)(F)F)c4)cc3)CC2)C1`, the Potency in assay [1] was 116 nM (active) and 332 nM (active); in assay [2] it was 32.6 nM (active) and 118 nM (active); in [3], 662 nM (active); in assay [4], 264 nM (active); in assay [5], 118 nM (active); in assay [6] it was 264 nM (active). Moreover, the Potency was 166 nM (active) in assay [7], 83.3 nM (active) in [11], 52.6 nM (active) in assay [10] and 52.6 nM (active) in [12]. For the same molecule, the activity (max response) in assay [8] is 11.1% (inactive). Further, in assay [9], the Potency result is “inactive”.

For the molecule `CC(c1cc2ccccc2s1)N(O)C(N)=O` (centres undefined), the Potency result in [1], in assay [2], in [3], in [4], in assay [5] and in [6] was “inactive” throughout. In addition, the Potency result in assay [7], in assay [12] and in [9] was “inactive” each time. For the same molecule, in assay [8], the activity (max response) is -61.3% (inactive).

As for `CC(C)NCC(O)COc1ccc(COCCOC(C)C)cc1` (centres undefined), the Potency result in [1], in [2], in assay [3], in assay [4], in [5] and in [6] was “inactive” in each case. Further, the Potency result in assay [7], in assay [11], in [10], in [12] and in [9] was “inactive” throughout. Further, the activity (max response) in assay [8] was 0.903% (inactive).

`O=C1CCc2ccc(OCCCCN3CCN(c4cccc(Cl)c4Cl)CC3)cc2N1`: the Potency is 10.5 µM (active) in assay [1] and 9.34 µM (active) in assay [2]. Further, the Potency result in assay [3], in assay [4], in [5], in assay [6], in [7] and in assay [11] was “inactive” each time. Also, the Potency result in assay [10] and in assay [9] was “inactive” in each case.

Regarding `COc1ccc(COc2cc3oc(=O)c4cc(C(C)O)ccc4c3cc2OC)cc1` (centres undefined), the Potency result in [1], in assay [3], in assay [4], in assay [5] and in assay [9] was “inactive” each time. Also, the Potency in assay [2] is 8.2 µM (active) and 4.68 µM (active); in assay [7] it was 18700 nM (active); in assay [11], 18700 nM (active).

Consider `CCc1ccc(C(=O)Nc2cc(CN3CCN(C)CC3)cc(C(F)(F)F)c2)cc1C#Cc1cnc2ccnn2c1`, for which the Potency in assay [1] was 2.59 µM (active) and 2.06 µM (active); in assay [2] it was 3.66 µM (active) and 1.84 µM (active); in assay [8], 10000 nM (active); in assay [9] it was 7940 nM (active). Also, the Potency entry in assay [3], in assay [4], in [5], in assay [6], in assay [7] and in [10] was “inactive” each time.

Consider `N#Cc1c(O)c2c(-c3ccc(-c4ccccc4O)cc3)csc2[nH]c1=O`, for which the Potency entry in [1], in assay [2], in assay [3], in [4], in assay [5] and in [6] was “inactive” each time. In addition, the Potency result in assay [7], in [11], in [10], in assay [12] and in assay [9] was “inactive” in each case. Besides, in [8], the activity (max response) is 4.91% (inactive).

Regarding `OC(CCN1CCCCC1)(c1ccccc1)C1CC2C=CC1C2` (centres undefined), the Potency entry in [1], in [3], in assay [4], in assay [5], in [6] and in assay [10] was “inactive” in each case. Besides, the Potency entry in assay [12] and in assay [9] was “inactive” each time. For the same molecule, in assay [2], the Potency result is “inactive and 16.6 µM (active)”. Besides, in assay [8], the activity (max response) is -4.13% (inactive) and -26% (inactive).
